Measurements from PubChem BioAssay (NCI).
Values joined by “and” are separate entries in the source; they are usually repeats but may differ in a detail not shown here. Identical values can stand only once. This is part of a sample that, as a whole, favours compounds with a hit. Of some 79,000 tested, about 15% had one in any assay. Unmarked numbers belong to inactive results. Active and inactive are the calls of the source. No stated cut-off is given here; in the data, active means growth inhibition above about 70%; inactive means the rest.

Tests used:
[1] = NCI Yeast Anticancer Drug Screen. Data for the rad50 strain (AID 155);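 further: 0% = growth of vehicle-only cultures of the same strain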; conditions: S. cerevisiae rad50 strain growth inhibition, stronger effect = higher value
Procedure, shortened: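 DNA repair mutant yeast, compound exposure, growth read-out; inhibition is taken relative to vehicle.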

[2] = NCI Yeast Anticancer Drug Screen. Data for the mec2-1 strain (AID 157); conditions: S. cerevisiae mec2-1 strain, stronger effect = higher value
Procedure, shortened: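 Mutant yeast (mec2-1) grown with compound; growth inhibition relative to vehicle control reported.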

[3] = NCI Yeast Anticancer Drug Screen. Data for the cln2 rad14 strain (AID 165);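 further: 0% = growth equal to vehicle treated cultures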; conditions: S. cerevisiae cln2 rad14 strain, stronger effect = higher value
Procedure, shortened: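 Readout is yeast growth inhibition versus vehicle-treated controls, using a strain with cln2 and rad14 alterations exposed to compound.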

[4] = NCI Yeast Anticancer Drug Screen. Data for the bub3 strain (AID 167); conditions: S. cerevisiae bub3 mutant strain, stronger effect = higher value
Procedure, shortened: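 In this screen, a yeast mutant lacking normal mitotic checkpoint function is challenged with compound. Relative growth versus vehicle gives the inhibition value.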

[5] = NCI Yeast Anticancer Drug Screen. Data for the mlh1 rad18 strain (AID 175); conditions: S. cerevisiae mlh1 rad18 strain growth inhibition, stronger effect = higher value
Procedure, shortened: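 Genetically defined yeast (DNA repair-deficient) exposed to compounds; growth inhibition determined relative to vehicle.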

[6] = NCI Yeast Anticancer Drug Screen. Data for the sgs1 mgt1 strain (AID 161);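 further: 0% = growth of cultures given vehicle only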; conditions: S. cerevisiae sgs1 mgt1 strain, stronger effect = higher value
Procedure, shortened: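 Yeast cells carrying a defined DNA-repair defect were exposed to test compounds. Growth inhibition was measured relative to vehicle-treated controls.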

[7] = at 5.0 µM (retest, dose inferred, filed as 0.5)
[8] = at 50.0 µM (retest, dose inferred, filed as 5.0)

Structure (SMILES)	growth inhibition [1, 7]	growth inhibition [1, 8]	growth inhibition ([1]; at 50.0 µM)	growth inhibition [2, 7]	growth inhibition [2, 8]	growth inhibition ([2]; at 50.0 µM)	growth inhibition [3, 7]	growth inhibition [3, 8]	growth inhibition ([3]; at 50.0 µM)	growth inhibition [4, 7]	growth inhibition [4, 8]	growth inhibition ([4]; at 50.0 µM)	growth inhibition [5, 7]	growth inhibition [5, 8]	growth inhibition ([5]; at 50.0 µM)	growth inhibition ([6]; at 50.0 µM)	growth inhibition [6, 7]	growth inhibition [6, 8]
CSC(=S)NN=C(c1ccccn1)c1ccccn1	78% (active)	96% (active)	94% (active)	24%	31%	97.8% (active)	4%	-19%	91.7% (active)	-5%	96% (active)	-8.05%	78% (active)	80% (active)	36%			
C(=C\c1ccc(-[n+]2nc(-c3ccccc3)nn2-c2ccccc2)cc1)/c1ccccc1	85% (active)	98% (active)	91.5% (active)	81% (active)	100% (active)	93.4% (active)	54%	99% (active)	93.2% (active)	86% (active)	99% (active)	92.3% (active)	95% (active)	99% (active)	90.9% (active)			
C=CCOCCC=O	7%	38%	45.4%	3%	5%	14.2%	4%	2%	-20.4%	4%	-3%	47.7%	4%	11%	54.6%			
CC1C2CCC3C4CC=C5CC(N(C)C)CCC5(C)C4CCC32CN1C (stereo not given)			-9.65% and 13.9% and -0.1%			-3.8% and 1% and -6.15%			7.25% and 0.15% and 30.5%			-6.35% and 18.9% and 33.6%			9.35% and 23.6% and -7.35%	-8% and 7.6% and -3.15%		
Cc1ccnc(N)c1			-10.2% and -13.3% and 9.05%			-3.4% and -17.8% and 11.4%			-34.4% and -28.6% and -33.6%			0.95% and 7.15% and -8.9%			1.35% and 16.1% and 1.85%	2.2% and -19.4% and -6.3%		
O=CC(O)C(O)C(O)C(O)C(O)CO (stereo not given)			-13.5% and 36% and -23.8%			-1.55% and -10.8% and -7.35%			-56.4% and -44.2% and -19.8%			7.5% and 25.1% and -0.4%			-12.4% and 19.2% and 4.25%	-8.85% and -1.5% and -6.45%		
CSC(=S)CC(O)[C@@H]1CC2c3ccccc3C1c1ccccc12 (stereo not given in full)				1%	93% (active)	84.3% (active)	2%	92% (active)	79.7% (active)	17%	93% (active)	77% (active)	5%	93% (active)	71.5% (active)	65.7%	1%	93% (active)
N#CC1C(=O)NC(=O)C(C#N)C1c1c(Cl)cccc1Cl (stereo not given)	5%	72% (active)	96.2% (active)	1%	55%	92.5% (active)				-7%	74% (active)	91% (active)	1%	93% (active)	94.7% (active)	94% (active)	4%	91% (active)
NCCOB1c2ccccc2Cc2ccccc21	2%	98% (active)	45.6%	6%	99% (active)	98.7% (active)	-2%	99% (active)	99% (active)	1%	98% (active)	99.1% (active)	0%	99% (active)	99% (active)			
Cc1ccccc1Sc1ncnc2ccccc12	2%	34%	85.5% (active)	3%	49%	73.8% (active)	1%	-1%	5.45%	-5%	7%	37.6%	-7%	48%	70.9% (active)			
CCCCCCCCC(=O)Cl				9%	61%	47.9%	6%	38%	27.1%	0%	77% (active)	69.3%				77.5% (active)	10%	64%
CCCCOC(=O)c1n[nH]c(C)c1N=NN(C)C	43%	99% (active)	99% (active)	96% (active)	99% (active)	99% (active)				84% (active)	99% (active)	99.2% (active)	80% (active)	99% (active)	99.2% (active)	99.2% (active)	95% (active)	99% (active)
CC(C)c1ccc2c(c1)CC[C@H]1[C@](C)(CN)CCC[C@]21C				2%	98% (active)	89.2% (active)	3%	97% (active)	91.8% (active)	7%	99% (active)	90% (active)	-9%	98% (active)	98.4% (active)	99.7% (active)	11%	99% (active)
CCc1cc(CC)c(-c2ccco2)c(COC(=O)NC)c1				-3%	64%	94.2% (active)	-7%	25%	77.4% (active)	-8%	72% (active)	96% (active)	-1%	86% (active)	96.3% (active)	94.3% (active)	-4%	78% (active)
COc1cccc2c1N[S@](=O)S2	-12%	95% (active)	86.9% (active)	-12%	94% (active)	90.2% (active)	-2%	33%	30%	1%	95% (active)	95.5% (active)	-11%	77% (active)	69.9%			
Cc1nn(C)c2ccc3ccccc3c(=O)c12	9%	66%	88.5% (active)	-1%	44%	45%	18%	47%	29.4%	-6%	26%	32.6%	11%	81% (active)	76% (active)			
CO/C(=N\N=C(/c1ccccc1)C(F)(F)F)c1ccncc1	44%	75% (active)	45%	0%	58%	62.6%	25%	52%	44.5%	2%	79% (active)	75.2% (active)	0%	66%	65%			
CCCCCCCCN(CCCCCCCC)CC(O)c1cc(-c2ccc(Cl)cc2)nc2c(Cl)cccc12 (stereo not given)	1%	5%	19.1%	-1%	1%	25.2%				2%	12%	6.6%	3%	4%	33.5%	35.6%	-3%	20%
CCCCCCCCCCCOc1cccc(N2C(N)=NC(N)=NC2(C)C)c1				99% (active)	96% (active)	99.5% (active)	98% (active)	90% (active)	58.5%	98% (active)	96% (active)	99.1% (active)	99% (active)	95% (active)	98.7% (active)	98.6% (active)	99% (active)	96% (active)
C=CCCCN1C(=O)C2C3c4ccccc4C(C=O)(c4ccccc43)C2C1=O (stereo not given)				8%	20%	30.7%	16%	12%	29.6%	26%	17%	4.65%	27%	35%	3.25%	27.9%	0%	23%
